Screens from PubChem.
S1P2 blocker – antagonists of human S1P2 receptor | O95136 | cell-based S1P2 antagonist assay, inhibition at 5 uM | inhibition, % at 5 µM | 97,000 tested, 0.21% active; in the data active = inhibition above about 45%;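 note: CRE beta-lactamase reporter cells expressing human S1P2 stimulated with S1P; 0% = agonist at EC80 alone and 100% = agonist plus reference antagonist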
MRP1 act – activates MRP-1; H69AR cells + doxorubicin, viability rescue, CellTiter-Glo; viability increase, % at 10 µM; 140,000 tested, 0.61% active; AID 799;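 active = viability gain under doxorubicin at or above a set limit, the compound median plus 3 SD, cut at about 4.7% in these data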;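 note: MRP-1 overexpressing cells given doxorubicin 25 µM after compound pretreatment; 18-22 h compound pretreatment then 72 h with doxorubicin before readout; 0% = doxorubicin-only wells and 100% = vehicle-treated cells without doxorubicin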
MRP reversal – compounds reversing MRP-mediated drug resistance; 85,000 tested, 0.04% active; H69AR cells + 2 uM doxorubicin, CellTiter-Glo, 72 h; differential viability (reversal), % at 10 µM; AID 602;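 active = viability drop by adding the cancer drug above about 55%, with treated viability meeting a 40% cutoff, limit read from the data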;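 note: viability without doxorubicin minus viability with 2 µM doxorubicin for each compound; larger differential means the compound sensitizes cells more to doxorubicin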
GALR2 blocker – blocks the human galanin receptor 2. GALR2-expressing cells, antagonist mode. O43603. AID 828. 140,000 tested, 0.39% active. inhibition, % at 4 µM; in the data active = inhibition above about 27%;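 note: cells stimulated with galanin 1-16 at roughly its EC80; 0% = agonist challenge control and 100% = basal control without agonist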
Target sequence (O43603 whole entry, looked up): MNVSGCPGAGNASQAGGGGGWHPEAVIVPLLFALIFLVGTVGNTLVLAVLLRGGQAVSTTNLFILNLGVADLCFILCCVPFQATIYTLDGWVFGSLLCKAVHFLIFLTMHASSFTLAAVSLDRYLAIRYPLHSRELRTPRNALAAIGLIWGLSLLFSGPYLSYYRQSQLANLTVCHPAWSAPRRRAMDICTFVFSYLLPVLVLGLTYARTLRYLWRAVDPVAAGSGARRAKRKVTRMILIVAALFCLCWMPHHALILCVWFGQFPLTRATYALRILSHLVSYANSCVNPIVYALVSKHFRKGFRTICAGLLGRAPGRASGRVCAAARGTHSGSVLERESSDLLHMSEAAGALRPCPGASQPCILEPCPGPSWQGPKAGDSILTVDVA
S1P2 ag – S1P2 (human) receptor agonism; 97,000 tested, 0.46% active; activation, % at 4.5 µM; AID 729; S1P2-expressing cell line, agonist reporter read-out; O95136; in the data active = activation above about 16%;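 note: 0% = vehicle low control and 100% = maximal reference agonist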
GALR2 ag – agonists of human galanin receptor 2 (GALR2) | activation, % (no concentration beside the values) | GALR2-expressing cells, agonist activation read-out | O43603 | 140,000 tested, 0.48% active | AID 803; in the data active = activation above about 5%, passing the limit was not always enough;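 note: 0% = vehicle buffer wells and 100% = reference agonist at full effect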
Active calls of the source: *. In the library only some 1.7% were active in any assay of this set; here they are far more common.

`Cc1ccc(NC(=O)NNc2cccc(Cl)n2)cc1` gave S1P2 blocker 2.4, MRP1 act -0.1, GALR2 blocker 0.6, S1P2 ag -7.1 and GALR2 ag -3.0.
Screening COc1ccccc1CCn1c(N)c(C#N)c2nc3ccccc3nc21 returned S1P2 blocker -31.3, MRP1 act -0.6, GALR2 blocker -20.2, S1P2 ag 16.1* and GALR2 ag 2.0.
Screening Cc1cc(C(=O)CN2C(=O)NC3(CCCc4sccc43)C2=O)c(C)n1-c1ccccc1 (configuration not stated) returned MRP1 act 4.8*, GALR2 blocker 4.6 and GALR2 ag -0.8.
Cn1c(=O)n(C/C=C/c2ccccc2)c(=O)c2c1nc1n2CCCN1Cc1ccccc1 was read as S1P2 blocker 4.6, MRP1 act 2.7, MRP reversal 27.6, GALR2 blocker -5.8, S1P2 ag -3.9 and GALR2 ag 1.3.
Cc1cc2c(N=NC(=O)CCc3ccccc3)c(O)[nH]c2cc1Br was read as MRP1 act -2.0, GALR2 blocker 4.0 and GALR2 ag -0.3.
Screening CCOc1cccc2c1OC(c1cc(OC)c(OC)c(OC)c1)N1N=C(c3ccc(C)o3)CC21 (configuration not stated) returned MRP1 act -5.2, GALR2 blocker 14.4 and GALR2 ag -1.7.
`N#CC(c1cccc(Cl)c1)c1ccc2c(C(F)(F)F)cc(C(F)(F)F)nc2n1` (configuration not stated) gave S1P2 blocker 88.0*, MRP1 act -2.3, MRP reversal 0.1, GALR2 blocker 15.1, S1P2 ag -5.3 and GALR2 ag -1.9.
For CCc1ccc(N(C(=O)c2snc(C(N)=O)c2N)C(C(=O)NCCC(C)C)c2c[nH]c3ccccc23)cc1 (configuration not stated) the results were S1P2 blocker -13.9, MRP1 act -2.4, GALR2 blocker -15.0, S1P2 ag -3.4 and GALR2 ag 0.1.
`CCCCOc1ncnc2c1[nH]c1ccc(OCC)cc12` gave S1P2 blocker -7.6, MRP1 act -0.9, MRP reversal -10.7, GALR2 blocker 15.1, S1P2 ag -4.1 and GALR2 ag -3.6.
Screening CS(=O)c1nc(-c2ccc(Br)cc2)cc(-c2ccccc2)c1C#N (configuration not stated) returned MRP1 act -2.5, MRP reversal 0.8, GALR2 blocker 57.3* and GALR2 ag 6.2*.
`Nc1nc(SCC(=O)Nc2ccccc2Sc2ccccc2)n[nH]1` gave S1P2 blocker -12.1, MRP1 act -0.5, GALR2 blocker -0.9, S1P2 ag -5.3 and GALR2 ag -1.8.
For CC1(C)Cc2c(sc3nnn(Cc4ccc(Cl)cc4)c(=O)c23)CO1 the results were MRP1 act 7.4*, GALR2 blocker -12.3 and GALR2 ag 0.9.
CC(CCc1ccccc1)NC(=O)c1nnc(Cc2ccc(Cl)cc2)o1 (configuration not stated) was read as S1P2 blocker 14.1, MRP1 act 9.9*, MRP reversal -10.3, GALR2 blocker 8.8, S1P2 ag -3.9 and GALR2 ag -2.1.
For CC1(C)Cc2c(sc3c2c(=N)n(Cc2ccco2)c(=O)n3CC(=O)Nc2cccc(Cl)c2)CO1 the results were MRP1 act 1.1, MRP reversal 3.5, GALR2 blocker 5.5 and GALR2 ag -0.1.
`COc1ccc(-n2c(SCc3ccc([N+](=O)[O-])cc3)nnc2-c2ccc(C)cc2)cc1` gave MRP1 act -5.0, GALR2 blocker -36.5 and GALR2 ag 1.2.
Screening O=C(CSc1ncn[nH]1)c1ccc2c(c1)OCCO2 returned S1P2 blocker -20.7, MRP1 act -0.2, MRP reversal 2.7, GALR2 blocker -1.2, S1P2 ag 0.0 and GALR2 ag -2.0.
For Clc1ccc(N2N=C(c3cccs3)CC2c2ccco2)cc1 (configuration not stated) the results were S1P2 blocker -78.3, MRP1 act -1.4, GALR2 blocker -4.8, S1P2 ag 101.9* and GALR2 ag 70.1*.
For CCOC(=O)c1ccc(N2CN=C3SCC(=O)N3C2)cc1 the results were S1P2 blocker -1.8, MRP1 act 5.8*, MRP reversal -0.6, GALR2 blocker 10.5, S1P2 ag -8.2 and GALR2 ag -0.9.
`COc1ccc(NC(=O)c2oc3ccccc3c2NC(=O)C2CC2)cc1` gave S1P2 blocker 18.4, MRP1 act 1.4, GALR2 blocker -9.5, S1P2 ag -5.8 and GALR2 ag -1.0.
Cc1nn(-c2ccc(F)cc2)c2sc(C(=O)N3CCCCCC3)cc12 was read as S1P2 blocker -26.0, MRP1 act -1.8, MRP reversal -10.2, GALR2 blocker -21.2, S1P2 ag 30.4* and GALR2 ag 1.5.
`Cc1cc(C)c(S(=O)(=O)Nc2ccc(O)cc2)cc1C` gave S1P2 blocker -6.6, MRP1 act -2.9, MRP reversal 7.8, GALR2 blocker -1.1, S1P2 ag 65.2* and GALR2 ag -0.5.
For COc1ccc(NC(=O)c2oc3ccccc3c2NC(=O)C(C)(C)C)cc1 the results were S1P2 blocker 4.6, MRP1 act 5.5*, GALR2 blocker 0.5, S1P2 ag -2.2 and GALR2 ag -0.1.
Screening CCOC(=O)c1cc(-c2ccccc2)sc1NC(=O)C(C)Sc1nnnn1C (configuration not stated) returned S1P2 blocker -13.3, MRP1 act 3.6, MRP reversal 4.8, GALR2 blocker -7.3, S1P2 ag 1.0 and GALR2 ag -1.2.
O=C(Nc1ccc(S(=O)(=O)N2CCCC2)cc1)c1ccc(CN2CCc3ccccc3C2)cc1 was read as MRP1 act -5.2, GALR2 blocker 7.1 and GALR2 ag -1.1.
CCOc1ncccc1C(=O)OCC(=O)Nc1cc(C)ccc1C was read as S1P2 blocker -0.5, MRP1 act -0.6, MRP reversal 8.2, GALR2 blocker 7.2, S1P2 ag 20.7* and GALR2 ag -3.1.
For O=C(NNC1=C(C(=O)C(F)(F)F)CCC1)c1cccc(Cl)c1 the results were S1P2 blocker -2.0, MRP1 act 6.5*, MRP reversal -22.8, GALR2 blocker -1.0, S1P2 ag -4.1 and GALR2 ag -2.3.
Screening CC(C)OC(=O)c1cccnc1SCc1cc(=O)n2ccccc2n1 returned S1P2 blocker -4.7, MRP1 act -3.1, MRP reversal -12.1, GALR2 blocker 3.9, S1P2 ag -4.8 and GALR2 ag -3.3.
Screening CCOCCCn1c(=NC(=O)c2cccnc2)c(C(=O)OCC)cc2c(=O)n3ccccc3nc21 returned S1P2 blocker -27.8, MRP1 act -4.5, MRP reversal 28.1, GALR2 blocker -10.0, S1P2 ag 9.9 and GALR2 ag 6.0*.
`COc1cc(C2NC(=S)NC(O)(C(F)(F)F)C2C(=O)c2cccs2)cc(OC)c1O` (configuration not stated) gave MRP1 act -2.6, GALR2 blocker 10.1 and GALR2 ag 0.9.
C/C(=N\NC(=O)c1ccc(Cn2cc([N+](=O)[O-])cn2)o1)c1cccc(NC(=O)c2cccnc2)c1 was read as MRP1 act 20.1*, GALR2 blocker 8.0 and GALR2 ag -0.4.
`O=C(COC(=O)c1ccccc1Nc1cccc(C(F)(F)F)c1)NCc1ccco1` gave S1P2 blocker -34.7, MRP1 act -2.3, MRP reversal 0.0, GALR2 blocker -10.2, S1P2 ag -2.5 and GALR2 ag -3.3.
Screening Cc1ccc(NC(=O)COC(=O)Cc2ccsc2)cc1S(=O)(=O)N1CCOCC1 returned MRP1 act 0.2, GALR2 blocker 18.2 and GALR2 ag -0.8.
